Drawing on PubChem BioAssay (NCI), this text covers growth for 40 compounds.

Compounds without any hit were thinned out: in the full panel of roughly 83,000, 20% have a hit.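 Single-concentration screen, 48 h exposure, 96-well plates. Endpoint: percent growth. Below 10 = active.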 Activity calls are given as the source filed them.

The assay deals with TK-10 renal. Briefly: NCI-60 one-dose screen, 48 h (100 = growth as untreated, 0 = no growth, -100 = all killed). Conditions: 10 µM unless noted. The procedure: Growth inhibition of the TK-10 human tumor cell line is measured as a screen for anti-cancer activity. Cells are grown in 96 well plates and exposed to the test compound for 48 hours. Compounds are tested at a single concentration, which is 10^-5 M for most compounds. The reported endpoint is percent growth (GI% or GIPRCNT), where numbers from 0 - 100% represent growth inhibition, and numbers from -100% - 0 represent cell death. For example, a value of 40 represents 60% growth inhibition. A value of 0 means no net growth occurred over the course of the experiment. A value of -40 indicates 40% of cells at the beginning of the experiment died by the end of the experiment. A value of -100 means all cells are dead at the end of the experiment.
NCI-60 Human Tumor Cell Lines Screen was performed using the standard one-dose NCI protocol, which is described in more detail at https://dtp.cancer.gov/discovery_development/nci-60/default.htm.
Compounds with GIPRCNT values below 10 were considered active. Activity score was based on GIPRCNT using the following formula: […]
Score is 0 for GIPRCNT values of 100 or above, 50 for GIPRCNT values of 0, and 100 for GIPRCNT values of -100.
In the case of `NC1=C(C/C(N)=N\O)C(c2ccccc2Cl)c2c(ccc3ccccc23)O1` (stereo not given), the growth is 180% (inactive).
With `Cc1cc(N2CCCCC2)nc(N(CCCNc2ccnc3cc(Cl)ccc23)Cc2ccco2)n1` the figure was 63.2% (inactive); with `C[C@]12CC[C@@H]3c4ccc(O)cc4CC[C@H]3[C@@H]1C[C@H](O)[C@@H]2O`, 100% (inactive).
With `O=S(=O)(NCCNc1cc(-c2cn(-c3ccccc3)nc2-c2cccc(O)c2)ccn1)c1ccccc1` the figure was 67.1% (inactive); with `CCCCCCCN(CCCCCCC)C(=N)c1ccnc2ccccc12`, 14.9% (inactive); with `C[C@@H]1CCCCCCCCC[C@H](O)C(=O)C[C@@H](SC[C@@H](O)C(=O)O)C(=O)O1`, 95.2% (inactive).
To `Cc1ccc(Nc2c(C(N)=O)cnc3ccc(S(=O)(=O)Nc4cc(C)on4)cc23)cc1` belongs 118% (inactive).
With `COc1cnc2c(c1)C(=O)c1c-2n(CCCN2CCN(CCO)CC2)c(=O)c2cc([N+](=O)[O-])ccc12`, the growth was 97.2% (inactive).
As for `Nc1c(C(=O)Nc2cccc(Br)c2)sc2nc3c(cc12)C(=O)CCC3`, the growth was 69% (inactive).
With `C#Cc1cccc(NC(=O)C2CCCN(C(=O)CCl)C2)c1` (stereo not given) the figure was 98.9% [8.25 µM] (inactive).
With `O=C(NCN1C(=O)c2cccc3cccc(c23)C1=O)N1CCC(Cc2ccccc2)CC1` the figure was 98% (inactive).
Turning to `O=C1Nc2ccccc2/C1=C/c1cn(CCCn2c3ccccc3c(=O)c3ccccc32)c2ccccc12`, the growth was 140% (inactive).
To `N=C(N)c1ccc(S(N)(=O)=O)cc1` belongs 96.6% (inactive); to `N#C/C(=C\c1ccc(-c2ccc(Br)cc2)o1)c1nc(-c2cccs2)cs1`, 185% (inactive).
To `O=S(=O)(NCCNc1cc(-c2cn(-c3ccccc3)nc2-c2cccc(O)c2)ccn1)c1ccc(Br)cc1` belongs 46.1% (inactive); to `N=c1c(S(=O)(=O)c2ccccc2)cc2c(=O)n3ccccc3nc2n1C1CCCC1`, 82.5% (inactive).
On to `Cc1cc2nc3c4cc([N+](=O)[O-])cc([N+](=O)[O-])c4n(CCN(C)C)c3nc2cc1C`, for which the growth is 117% (inactive).
With `O=C(NO)c1ccc(Cn2c(=O)n(-c3ccccc3)c(=O)c3ccccc32)cc1` the figure was 28.1% (inactive); with `CN1CCN(c2ccc3nc(-c4[nH]ncc4Nc4ncnc5c4OCCCN5)[nH]c3c2)CC1`, -62.7% (active).
To `COc1ccc(CCN2C(=O)C(C)(C)SC2=S)cc1OC` belongs 96.3% (inactive).
On to `Cc1c(C)c2c(c(C)c1NC(=O)CCCCCCC(=O)O)CCC(C)(CCCC(C)CCCC(C)CCCC(C)C)O2` (stereo not given), for which the growth was 87.6% (inactive).
To `COC(=O)[C@]12CC[C@@H](C)[C@H](C)[C@@H]1C1=CC[C@@H]3[C@@]4(C)CC(=O)[C@H](OC(=O)c5ccco5)[C@@]5(C)COC(=C45)C[C@@]3(C)[C@]1(C)CC2` belongs 38.5% (inactive); to `CCOC(=O)C1OC1(c1ccccc1)c1ccccc1` (stereo not given), 107% (inactive).
In the case of `CCN1CCN(C(=O)[C@]23CC[C@@H](C)[C@H](C)[C@H]2C2=CC[C@@H]4[C@@]5(C)C/C(=C/c6cccc(OC)c6OC)C(=O)C(C)(C)[C@@H]5CC[C@@]4(C)[C@]2(C)CC3)CC1`, the growth is 95.9% (inactive).
To `COc1cc2c3c(c4c5ccccc5[nH]c4c2c(OC)c1OC)C(=O)N(O)C3=O` belongs 80.1% (inactive).
With `NC(=O)[C@@H]1CC2CCC1C2` (stereo not given in full) the figure was 120% (inactive).
As to `CC(=O)Nc1cc(F)cc(C(F)(F)F)c1Cl`, the growth was 104% (inactive).
With `COc1cc2c(cc1-c1c(C)noc1C)ncc1nc(C3CCC(F)(F)CC3)n([C@@H](C)COC(F)F)c12` the figure was 27.1% (inactive); with `COC(=O)[C@]12CC[C@@H](C)[C@H](C)[C@@H]1C1=CC[C@@H]3[C@@]4(C)C[C@@H](O)[C@H](O)[C@@](C)(CO)C4=CC[C@@]3(C)[C@]1(C)CC2`, -17.7% (active).
With `COc1ccc(C2=NN(c3nc(-c4ccc(OC)cc4)c(C#N)c(=O)n3C)C(=O)CC2)cc1` the figure was 107% (inactive).
To `Clc1ccc(Cn2cc(-c3nc4ccc(Br)nc4n3Cc3ccc(Cl)cc3)c3cccnc32)cc1` belongs 112% (inactive); to `Cn1cc(-c2nc(-c3c[nH]c4ncccc34)cs2)c2cc(F)ccc21`, 23.2% (inactive); to `COC(c1ccccc1)(c1ccccc1)c1ccccc1`, 123% (inactive).
For the compound `CC(=O)c1c(C)[nH]c(-c2nc3ccc(N4CCN(C)CC4)cc3[nH]2)c1-c1ccc(N(C)C)cc1`, the growth was -6.31% (active).
To `COc1ccc(/C=C(\C#N)c2cc3ccccc3n2C(C)=O)cc1` belongs 126% (inactive); to `CCCNc1nc(N(C)O)nc(N(C)O)n1`, 65.1% (inactive).
With `CN(C)c1ccc(N=C2C=CC(=O)C=C2)cc1` the figure was 111% (inactive).
With `O=c1c(CNc2ccc(S(=O)(=O)Nc3ncccn3)cc2)coc2ccccc12` the figure was 106% (inactive); with `COc1ccc(OCC(CO)N2CCN(c3ccccc3)CC2)cc1` (stereo not given), 109% (inactive).
For `Cc1oc(-c2ccccc2Cl)cc1C(=O)Nc1ccc(S(N)(=O)=O)cc1`, the growth was 126% (inactive).
